From PubChem BioAssay (NCATS)
Records with an inconclusive call do not appear. Where a call stands in place of a potency, no number is given. Calls of active or inactive are those of the source. Unless noted, the call rests on the fitted dose curve; in most records, active means well fitted curve in the direction sought with a large enough effect; inconclusive means small, poorly fitted or top-dose-only effect, or another doubt; inactive means no such curve, though single readings can be large; an effect the other way counts as inactive or inconclusive.

What was measured:
[1] = S16 Schwann cell PMP22 intronic element beta-lactamase assay (AID 624044; calls by dose curve; further: nearly all actives have a fitted effect of over 15% in size; further: potency means the concentration at half of the fitted maximal effect); conditions: S16 rat Schwann cells, PMP22 element beta-lactamase FRET, 24 h; ratio activity, negative = inhibition: at 38.3 µM (top of the series)
Outline: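 Beta-lactamase reporter under a PMP22 intronic regulatory element in stable S16 rat Schwann cells; 24 h compound exposure. 460 nm blue signal normalized between DMSO (0%) and potassium clavulanate, with 535 nm FRET tracking viability; curves classed by r2 and response.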

[2] = tested on: CP335; assay: qHTS profiling for inhibitors of Plasmodium falciparum proliferation (AID 504749); further: nearly all actives have a fitted effect of over 60% in size; further: potency means the concentration at half of the fitted maximal effect; conditions: P. falciparum in erythrocytes, SYBR Green DNA, 72 h; series mostly up to 28.7 µM
Outline: (§1)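 Quantitative HTS: compounds pinned into medium, infected erythrocytes added (0.3% parasitemia, 2.5% hematocrit), 72 h culture at 37 C under 5% CO2. Saponin/Triton lysis with SYBR Green I, overnight RT, then fluorescence read.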

[3] = tested on: DFO2036; assay: as above; conditions: P. falciparum in erythrocytes, SYBR Green DNA, 72 h; series mostly up to 28.7 µM
Outline: as §1

[4] = tested on: DIV17; assay: as above; conditions: P. falciparum in erythrocytes, SYBR Green DNA, 72 h; series mostly up to 28.7 µM
Outline: as §1

[5] = tested on: DIV30; assay: as above; conditions: P. falciparum in erythrocytes, SYBR Green DNA, 72 h; series mostly up to 28.7 µM
Outline: as §1

[6] = tested on: PC26; assay: as above; conditions: P. falciparum in erythrocytes, SYBR Green DNA, 72 h; series mostly up to 28.7 µM
Outline: as §1

[7] = tested on: W2; assay: as above; conditions: P. falciparum in erythrocytes, SYBR Green DNA, 72 h; series mostly up to 28.7 µM
Outline: as §1

[8] = target: Ubiquitin carboxyl-terminal hydrolase 1 (Homo sapiens) (UniProt O94782); assay: Inhibitors of USP1/UAF1: Pilot qHTS (AID 504865);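 further: rhodamine fluorescence freed from ubiquitin-rhodamine substrate followed over time; top concentration of the series differs between compounds; nearly all actives have a fitted effect of over 35% in size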
Outline: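 Enzyme-free wells gave the negative control, while test wells held 1nM USP1/UAF1 preincubated with compound for 15 min at room temperature. Ub-Rho at 150nM final started the reaction, and fluorescence at 480/540 nm was recorded kinetically.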

[9] = S16 Schwann cell PMP22 intronic element firefly luciferase assay (AID 624032); further: nearly all actives have a fitted effect of over 30% in size; further: potency means the concentration at half of the fitted maximal effect
Outline: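 Rat S16 Schwann cells stably carrying a PMP22 intronic element-driven Fluc reporter were seeded overnight, then exposed to compounds for 24 h at 37 °C. Luminescence was normalized to PTC124 (positive control) and DMSO (0% activity).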

[10] = Confirmation and Secondary Assay for Modulators of Hemoglobin Beta Chain Splicing at IVS2 654 locus (AID 910);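 further: per-well total GFP intensity by laser scanning cytometry after 2-day treatment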
Outline: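 HeLa cells stably carrying EGFP interrupted by mutant beta-globin IVS2-654 intron (CMV-driven) were treated with compound for 2 days at 37C; corrected splicing was scored as total peak GFP intensity per well (488 nm excitation, 500-520 nm emission).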

[11] = Confirmation and Secondary Assay for Modulators of Hemoglobin Beta Chain Splicing at IVS2 705 locus (AID 930);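 further: HeLa cells stably expressing the EGFP-705 splicing reporter; GFP fluorescence per well restored by corrected splicing of the IVS2-705 intron in EGFP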
Outline: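 Splice-correction reporter: EGFP cDNA split by beta-globin intron 2 bearing the 705 mutation, stably in HeLa. Compound incubation 2 days, 37C; fluorescent objects 5-250 µm summed per well.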

[12] = target: Cytochrome P450 3A4 (Homo sapiens) (UniProt P08684); assay: qHTS Assay for Inhibitors and Substrates of Cytochrome P450 3A4 (AID 884); further: nearly all actives have a fitted effect of over 50% in size
Outline: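 Luminescent readout of luciferin produced by CYP3A4 (20 nM) dealkylation of Luciferin-PPXE, 25 uM (its KM). NADPH-driven reaction ran 60 min at RT after 10 min compound preincubation; data scaled to 57 uM ketoconazole as 100% inhibition.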

Sequence of Ubiquitin carboxyl-terminal hydrolase 1 (Homo sapiens) (O94782 whole entry, looked up): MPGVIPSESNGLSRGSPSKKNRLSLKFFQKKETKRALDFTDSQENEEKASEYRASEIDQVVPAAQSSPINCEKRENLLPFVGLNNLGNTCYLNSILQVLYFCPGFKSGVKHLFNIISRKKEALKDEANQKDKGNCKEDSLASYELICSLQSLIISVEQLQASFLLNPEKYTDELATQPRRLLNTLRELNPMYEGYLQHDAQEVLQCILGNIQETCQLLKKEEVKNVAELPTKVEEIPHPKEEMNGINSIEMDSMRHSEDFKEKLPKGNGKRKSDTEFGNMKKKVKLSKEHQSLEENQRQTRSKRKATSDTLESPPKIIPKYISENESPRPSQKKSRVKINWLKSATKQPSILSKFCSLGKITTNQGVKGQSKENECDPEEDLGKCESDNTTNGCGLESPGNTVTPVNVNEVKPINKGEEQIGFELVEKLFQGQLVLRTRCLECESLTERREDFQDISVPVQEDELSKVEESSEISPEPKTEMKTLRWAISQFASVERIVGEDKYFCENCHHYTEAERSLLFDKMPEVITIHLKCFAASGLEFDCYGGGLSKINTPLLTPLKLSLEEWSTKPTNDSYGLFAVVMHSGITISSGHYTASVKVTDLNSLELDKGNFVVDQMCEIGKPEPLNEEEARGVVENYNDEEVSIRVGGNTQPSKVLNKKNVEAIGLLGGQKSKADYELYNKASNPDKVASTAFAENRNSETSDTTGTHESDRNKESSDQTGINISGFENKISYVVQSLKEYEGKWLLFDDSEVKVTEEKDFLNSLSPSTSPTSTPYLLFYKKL
Sequence of Cytochrome P450 3A4 (Homo sapiens) (P08684 whole entry, looked up): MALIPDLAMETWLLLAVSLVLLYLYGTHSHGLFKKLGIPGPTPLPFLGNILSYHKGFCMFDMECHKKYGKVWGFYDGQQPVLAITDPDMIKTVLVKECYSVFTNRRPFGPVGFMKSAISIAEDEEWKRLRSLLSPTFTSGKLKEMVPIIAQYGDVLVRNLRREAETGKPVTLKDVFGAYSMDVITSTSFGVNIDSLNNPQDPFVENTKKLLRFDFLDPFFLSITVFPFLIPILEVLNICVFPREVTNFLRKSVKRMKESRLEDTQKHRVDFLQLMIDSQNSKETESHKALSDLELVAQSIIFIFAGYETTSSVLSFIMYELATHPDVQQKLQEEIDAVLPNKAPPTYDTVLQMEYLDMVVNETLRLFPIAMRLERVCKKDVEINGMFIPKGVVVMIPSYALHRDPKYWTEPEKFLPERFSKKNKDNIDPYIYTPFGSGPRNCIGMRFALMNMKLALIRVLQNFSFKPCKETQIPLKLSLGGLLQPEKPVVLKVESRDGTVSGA

Compound	Potency [1]	Potency [2]	Potency [3]	Potency [4]	Potency [5]	Potency [6]	Potency [7]	Potency [8]	Potency [9]	Potency [10]	Potency [11]	Potency [12]
C[n+]1c2cc(N)ccc2cc2ccc(N)cc21	inactive	849 nM (active)	355 nM (active)	269 nM (active)	1690 nM (active)	1350 nM (active)	757 nM (active)	–	–	–	–	–
O=c1ccn(C2OC(COP(=O)(O)OC3C(CO)OC(n4ccc(=O)[nH]c4=O)C3O)C(O)C2O)c(=O)[nH]1 (stereo unspecified)	inactive	inactive	inactive	inactive	inactive	inactive	inactive	inactive	inactive	–	–	–
CN[C@H](C)CCC=C(C)C	inactive	239 nM (active)	398 nM (active)	190 nM (active)	135 nM (active)	190 nM (active)	47.8 nM (active)	inactive	inactive	–	–	–
C[C@]12CC[C@@H]3c4ccc(O)cc4CC[C@H]3[C@@H]1C[C@H](O)C2O (stereo partly specified)	inactive	inactive	inactive	inactive	inactive	inactive	inactive	inactive	inactive	–	–	–
CCN(CC)C(=O)Nc1ccc(OC[C@H](O)CNC(C)(C)C)c(C(C)=O)c1	inactive	inactive	inactive	inactive	inactive	inactive	inactive	inactive	inactive	–	–	–
CC1(Cn2ccnn2)[C@H](C(=O)O)N2C(=O)C[C@H]2S1(=O)=O (stereo partly specified)	–	inactive	inactive	inactive	–	inactive	inactive	–	inactive	–	–	–
CC[C@@]1(O)CC2CN(CCc3c([nH]c4ccccc34)[C@](C(=O)OC)(c3cc4c(cc3OC)N(C)C3[C@@](O)(C(=O)OC)C(OC(C)=O)[C@]5(CC)C=CCN6CC[C@@]43C65)C2)C1 (stereo partly specified)	562 nM (active)	1900 nM (active)	891 nM (active)	4780 nM (active)	1690 nM (active)	–	953 nM (active)	inactive	510 nM (active)	inactive	inactive	–
OCC1O[C@H](O[C@H]2C(O)C(O)C(O)O[C@@H]2CO)C(O)C(O)C1O (stereo partly specified)	–	inactive	inactive	inactive	inactive	inactive	inactive	–	inactive	inactive	inactive	inactive
CCC(=O)O[C@]1(C(=O)CCl)[C@@H](C)CC2C3C[C@H](F)C4=CC(=O)C=CC4(C)[C@@]3(F)C(O)CC21C (stereo partly specified)	inactive	10700 nM (active)	11200 nM (active)	4260 nM (active)	12000 nM (active)	12000 nM (active)	6010 nM (active)	–	–	–	–	–
C#C[C@]1(O)CC[C@H]2[C@H]3[C@H](CC[C@@]21C)C1=C(CC(=O)CC1)C[C@@H]3C	–	inactive	inactive	–	–	inactive	–	–	–	–	–	–
C[C@@H]1CCN(C(=O)[C@H](CCCNC(=N)N)NS(=O)(=O)c2cccc3c2NC[C@H](C)C3)[C@@H](C(=O)O)C1	inactive	inactive	–	inactive	inactive	inactive	–	inactive	inactive	–	–	–
